Compound activity as filed in PubChem BioAssay.
Most compounds without a hit are left out; they make up all but 10% or so of the library.
VDR inh – vitamin D3 receptor (human) inhibition. P11473. VDR-SRC2-3 peptide fluorescence polarization, 2 h. Potency, µM, inactives show max response, negative = inhibition, most hits filed as inhibitors. actives 0.93% (n = 400,000). AID 504847; note: potency is the fitted concentration of half-maximal effect
Target sequence (P11473 whole entry, looked up): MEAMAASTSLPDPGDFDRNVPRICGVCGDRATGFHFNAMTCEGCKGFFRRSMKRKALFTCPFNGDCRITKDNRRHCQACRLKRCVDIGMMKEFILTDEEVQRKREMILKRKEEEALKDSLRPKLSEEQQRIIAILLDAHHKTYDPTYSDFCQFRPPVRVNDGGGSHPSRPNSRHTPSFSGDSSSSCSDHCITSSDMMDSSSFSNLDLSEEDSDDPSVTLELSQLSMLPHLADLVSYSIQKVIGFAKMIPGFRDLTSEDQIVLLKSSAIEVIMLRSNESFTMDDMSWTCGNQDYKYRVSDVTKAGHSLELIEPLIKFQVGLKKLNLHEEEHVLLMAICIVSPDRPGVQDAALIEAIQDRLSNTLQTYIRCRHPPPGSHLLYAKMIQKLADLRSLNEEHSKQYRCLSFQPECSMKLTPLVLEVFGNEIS
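Signal is fluorescence polarization, reporting how far test compounds block the interaction of VDR with the SRC2-3 coregulator peptide after a 2 h room-temperature incubation.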
CCT chaperon mod – cytosolic chaperonin activity modulation. purified chaperonin ATPase assay, HTRF ADP detection, 30 min. activity change, % (concentration not given with the values), hits read low. actives 0.3% (n = 360,000); in the data active = activity change below about -30%
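First, chaperonin was dispensed at 40 nM or 20 nM final depending on batch activity. Next, compounds were pinned at 76 uM and ATP added at 10 uM. After 30 min at 37 °C, ADP detection reagents ran 30 min at ambient temperature.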
Mm-Cpn inhibitor – inhibitors of Methanococcus maripaludis chaperonin TRiC (MmCpn); purified Mm-Cpn ATPase, ADP Transcreener TR-FRET; Potency, µM (titrated, usually from 76.9 µM), without a hit: at the top dose activity, negative = inhibition, hits mostly inhibitors; actives 0.031% (n = 330,000); note: potency is the fitted concentration of half-maximal effect; nearly all actives have a fitted effect of over 80% in size
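25 nM Mm-CPN + cpd, 10 min 37°C; + 10 uM ATP, 30 min 37°C; buffer 30 mM Tris pH 7.4, 100 mM KCl, 5 mM MgCl2, 1 mM DTT; Transcreener ADP HTRF detection 30 min RT.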
Sfp inh – blocks B. subtilis Sfp PPTase activity; Biochemical Sfp PPTase activity, qHTS; Potency, µM, for inactives: largest response in the series, negative = inhibition, usual class: inhibitors; actives 3.5% (n = 310,000); AID 1490;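 note: the enzyme is Sfp with the accession as filed and its product quenches rhodamine fluorescence; potency is the fitted concentration of half-maximal effect; 0% = enzyme reaction without inhibitor and -100% = no enzyme wells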
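After 15 min at room temperature with compound, 15 nM Sfp received 5 uM rhodamine-CoA plus 12.5 uM BHQ-2-ybbR (50 mM Hepes pH 7.6, 10 mM MgCl2). Rate came from the fluorescence difference over 30 min, ex 525/em 598 nm.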
PLK1 PBD inh – PLK1 (human) polo-box domain binding inhibition | Potency, µM, inactives show max response, negative = inhibition, actives largely listed as inhibitors | Plk1 PBD binding of FITC phosphopeptide, fluorescence polarization | actives 2.8% (n = 360,000) | P53350; note: potency is the fitted concentration of half-maximal effect; series mostly up to about 57 µM; nearly all actives have a fitted effect of over 65% in size
G9a block – G9a (human) methyltransferase inhibition. Q96KQ7. G9a H3K9 monomethylation, AlphaScreen, 2 h. Potency, µM (highest dose often 102 µM), without a hit: top-dose activity, negative = inhibition, most hits filed as inhibitors. actives 8.8% (n = 350,000); note: potency is the fitted concentration of half-maximal effect; nearly all actives have a fitted effect of over 75% in size
Target sequence (Q96KQ7 913-1193 limits assumed): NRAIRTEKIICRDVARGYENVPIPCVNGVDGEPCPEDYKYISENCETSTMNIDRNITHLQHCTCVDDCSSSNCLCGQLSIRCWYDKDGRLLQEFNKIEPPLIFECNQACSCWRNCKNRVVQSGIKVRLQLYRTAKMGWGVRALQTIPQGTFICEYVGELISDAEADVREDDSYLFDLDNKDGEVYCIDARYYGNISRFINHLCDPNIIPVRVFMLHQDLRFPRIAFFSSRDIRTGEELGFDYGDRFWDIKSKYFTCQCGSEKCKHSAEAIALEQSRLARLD
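Methyltransferase reactions run at room temperature for 2 h (20 nM enzyme, 500 nM biotin-H3K9 peptide, 20 uM SAM) after a 15 min compound preincubation; product detected by AlphaScreen beads and anti-H3K9me1 antibody.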
Numbers without * were called inactive; ? = inconclusive; nt = no result shown; [ ] = dose if it differs, or a comment. Unless noted, calls come from the whole dose curve; as a rule, active = well fitted curve in the direction sought with a large enough effect; inconclusive = small, poorly fitted or top-dose-only effect, or another doubt; inactive = no such curve, though single readings can be large; an effect the other way counts as inactive or inconclusive. Unless noted, % is set by controls: 0 for no effect and ±100 for the full control effect.

SMILES	VDR inh	CCT chaperon mod	Mm-Cpn inhibitor	Sfp inh	PLK1 PBD inh	G9a block
Cc1cc(=O)[nH]c(SCC(=O)NC(c2ccccc2)c2ccccc2)n1	-10%	-1	-2%	12%	-13%	-4%
CSc1ccccc1NC(=O)c1cnc2n(c1=O)CCS2	0%	0	-2%	-8%	-25%	?
COC(=O)c1ccc(NC(=O)C2CCN(C(=O)c3cc(OC)c(OC)c(OC)c3)CC2)cc1	4%	0	-1%	2%	3%	10µM*
Cc1[nH]n(-c2ccc(Cl)cc2)c(=O)c1C=Nc1ccc(S(=O)(=O)N2CCOCC2)cc1	1%	-3	-1%	23%	-2%	50µM*
Cc1ccc(C(C)C)cc1C(=O)CC1(O)C(=O)N(C)c2ccccc21 (configuration not stated)	-3%	0	-1%	10%	-1%	23%
CCN(CC)C(=O)Cn1c(=O)n(CCCCCC(=O)NCc2ccc3c(c2)OCO3)c(=O)c2sccc21	-9%	nt	nt	nt	nt	-45%[59 µM]
Cc1cccc(-n2cnc(C(=O)N3CCN(C)CC3)c2)n1	-2%	-4	-5%	-2%	-8%	-24%
COCC(=O)N1CCc2nc(COc3ccccc3)c3c(c2C1)CO[C@@H](C)C3	nt	nt	nt	-12%	nt	nt
CN(Cc1ccccc1)c1nc(-c2cccc([N+](=O)[O-])c2)nc2ccccc12	?	-2	4%	6%	27µM*	4%[59 µM]
CCCN1CCC(NC(=O)CCc2nnc(-c3ccccc3)o2)CC1	-2%	-70*	0%	18%	-2%	20%
NC(=O)C1(N2CCCCC2)CCN(C(=O)c2ccc(-n3cnnn3)cc2)CC1	-12%	-2	-1%	-1%	27µM*	nt
Cc1nc(NCc2ccccc2)c2nc(-c3ccccc3)n(C(C)CN(C)C)c2n1 (configuration not stated)	nt	nt	nt	11%	nt	nt
COc1ccc(NC(=S)NNC(=O)c2cccs2)cc1	-16%	0	-3%	23%	-4%	40µM*
C[C@H]1C[C@@H]2[C@H]3CCC4=CC(=O)C=C[C@@]4(C)[C@@]3(Cl)[C@@H](O)C[C@]2(C)[C@]1(OC(=O)c1ccco1)C(=O)CCl	1%	nt	nt	35µM*	nt	25%[21.5 µM]
Cc1ccc(S(=O)(=O)c2nc(-c3cccc(C)c3)oc2N2CCCCC2)cc1	3%	nt	nt	nt	nt	?
CC(C)Sc1oc(-c2ccco2)nc1S(=O)(=O)c1ccccc1	3%	1	-3%	-3%	-16%	?
O=C(CCC1N=C2c3ccccc3N=C(SCc3cccc(F)c3)N2C1=O)NC1CCCCC1 (configuration not stated)	-5%	nt	nt	nt	nt	3%[59 µM]
COc1ccc(S(=O)(=O)CCC(=O)N2c3ccccc3CC2C)cc1 (configuration not stated)	10%	-2	1%	7%	-15%	-11%[59 µM]
Cc1ccc(C)c(-n2c3nc(=O)n(C)c(=O)c-3cc3ccccc32)c1	-23%	2	1%	-11%	-5%	79µM*
COc1ccc(S(=O)(=O)Nc2ccccc2C(=O)NCc2ccco2)cc1	16%	-2	-2%	-6%	11µM*	14µM*
O=C1CC(N2CCN(Cc3ccccc3)CC2)C(=O)N1c1ccccc1 (configuration not stated)	-17%	0	-3%	15%	-3%	1%[2.33 µM]
NC(=S)n1[nH]c(-c2ccc([N+](=O)[O-])cc2)c(N=Nc2ccc(Cl)cc2)c1=O	-11%	-1	-1%	-18%	?	45µM*
CC1(C)Cc2ccccc2C(COc2ccccc2)=N1	-19%	-1	-3%	-10%	27µM*	nt
COc1ccc(-n2cc(C(=O)N(C)c3cc(C)ccc3OC)c3ccccc3c2=O)cc1	-5%	nt	nt	nt	nt	?
COc1ccc(C)cc1NC(=O)C1CCN(S(=O)(=O)c2c(C)noc2/C=C/c2ccco2)CC1	6%	nt	nt	nt	nt	-24%[59 µM]
SMILES	VDR inh	CCT chaperon mod	Mm-Cpn inhibitor	Sfp inh	PLK1 PBD inh	G9a block
O=c1c(-c2ccc(Cl)cc2)nc2cnc(N3CCNCC3)nc2n1Cc1cccs1	71%	nt	nt	28µM*	nt	6%[0.501 µM]
CCCCCCCCCCCCCCCCCCNC(=O)OCC(COP(=O)([O-])OCC[n+]1ccsc1)OC (configuration not stated)	-6%	nt	nt	nt	nt	21µM*
CC1=Nc2cc([N+](=O)[O-])ccc2NC(C)(C)C1	-24%	-2	-4%	?	-16%	32µM*
CCN(c1ccccc1)c1nc(C#N)nc(N(CC)c2ccccc2)n1	?	-4	-1%	-6%	21µM*	12%[12.7 µM]
CN1CCc2c(sc3c2C(=O)NC(c2ccco2)N3)C1 (configuration not stated)	-26%	-1	-2%	-9%	-10%	?
CCc1ccc(C(=O)c2cn(CC(=O)Nc3ccc4c(c3)OCO4)c3ccc(OC)cc3c2=O)cc1	1%	nt	nt	nt	nt	14µM*
O=C(NCCN1CCOCC1)c1cc(S(=O)(=O)Nc2ccccc2F)c(Cl)cc1Cl	-9%	0	-1%	13%	34µM*	50µM*
Cc1ccc(-n2c(CCc3ccccc3)n[nH]c2=S)cc1C	-25%	-8	-1%	13%	-19%	2µM*
Cc1c(Cl)ccc2c1NC(=O)[C@]21[C@@H]2C(=O)N(Cc3ccccc3)C(=O)[C@@H]2[C@@H]2CCCN21	0%	0	-2%	8%	-8%	45µM*
CC1=C(C(=O)OCc2ccccc2)C(c2ccccc2[N+](=O)[O-])NC(=O)N1C (configuration not stated)	-20%	0	1%	-21%	-5%	40µM*
Cc1ccc(/C=C/C(=O)Nc2cccc(S(=O)(=O)N3CCOCC3)c2)o1	-9%	2	0%	13µM*	-15%	8.9µM*
CC(C)Oc1ccc(CNC(=O)C2CCCCN2S(=O)(=O)c2ccc(F)cc2)cc1 (configuration not stated)	9%	nt	nt	nt	nt	-6%[59 µM]
c1ccc(-c2nc(NCCCn3ccnc3)c3oc4ccccc4c3n2)cc1	21%	-2	0%	-10%	-9%	18µM*
Cc1ccc(-n2c(=O)c3oc4ccccc4c3n(Cc3ccccc3)c2=O)cc1C	7%	nt	nt	nt	nt	-3%[59 µM]
CCOC(=O)c1ccc(N2CCN(c3cc(C)ccc3C)CC2)c(N)c1	4%	-2	1%	?	2%	45µM*
NC(=O)c1ccccc1NC(=O)CSC1=NCCS1	6%	-2	-1%	-18%	?	50µM*
COc1ccccc1CNC(=O)c1ccc2nc(CCc3ccccc3)oc2c1	1%	nt	nt	nt	nt	10%[59 µM]
CCc1ccc(C(=O)c2cnc3ccc(F)cc3c2S(=O)(=O)c2ccccc2)cc1	-11%	nt	nt	nt	nt	?
Oc1c(C(c2ccc(Cl)cc2Cl)N2CCCC2)sc2nc(-c3ccco3)nn12 (configuration not stated)	-2%	nt	nt	nt	nt	10%[59 µM]
CCOc1ccccc1-c1nc(C(N)=O)c2c(n1)n(-c1ccc3c(c1)OCO3)c(=O)n2C	-6%	nt	nt	nt	nt	21%[59 µM]
Fc1cccc(CN2CCc3nc(Nc4ccc5c(c4)OCCO5)ncc3C2)c1F	3%	nt	nt	nt	nt	-1%[12.7 µM]
CC(=O)Nc1nc(C)c(-c2csc(Nc3ccccn3)n2)s1	74%	-1	-4%	-9%	-2%	-32%
O=c1n(Cc2ccc(F)cc2)c2ccccc2c2nc(-c3ccccc3)nn12	3%	nt	nt	nt	nt	2%[59 µM]
Cc1ccc(OCC(=O)NCc2ccco2)c([N+](=O)[O-])n1	-5%	-1	-3%	-3%	-3%	-1%
Cc1ccc(C(C)C)cc1NC(=O)Nc1ccc([N+](=O)[O-])cc1	1%	0	2%	21%	4%	8%[12.7 µM]
